KCNK3 block: human KCNK3 channel inhibition, primary screen; O14649; CHO-KCNK3 thallium flux, FluxOR fluorescence; stronger effect = lower value; B-score at 10 µM; 340,000 tested, 0.84% active;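 active = B-score under library mean minus 4 SD, starting fluorescence ratio at most library mean plus 5 SD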;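 note: more negative B-score means stronger inhibition of thallium flux through KCNK3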
KCNK9 inh: blocks the human KCNK9 two-pore domain potassium channel | B-score at 10 µM | Q9NPC2 | AID 488922 | HEK293 KCNK9, FluxOR thallium flux fluorescence; stronger effect = lower value | 310,000 tested, 1.2% active;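 active = ratio B-score over 3 SD below the library mean, with starting fluorescence within 5 SD of its mean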;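 note: negative B-score means less thallium flux so channel inhibition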
Kir21 block: inhibitors of mouse Kir2.1 inward-rectifier potassium channel; B-score at 10 µM; HEK293-Kir2.1, FluxOR thallium flux fluorescence; stronger effect = lower value; 310,000 tested, 0.85% active; P35561;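 active = fluorescence ratio B-score at or below minus 3 SD of library scores, with starting-brightness B-score within 2 SD, cut at about -4.2 in these data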;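 note: channel flux triggered by added potassium and thallium sulfate stimulus; B-score of peak minus minimum fluorescence over baseline after thallium stimulus; more negative B-score means stronger Kir2.1 block with less thallium influx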
ANO1 block: blocks the mouse calcium-activated chloride channel TMEM16A; 310,000 tested, 1.2% active; HEK293 TMEM16A/YFP iodide influx fluorescence, ionomycin; normalized B-score (activity score, 25-100; higher = stronger inhibition) at 10 µM;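 active = ratio plate-corrected score three or more library SD toward inhibition, starting fluorescence score within five deviations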;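 note: score derived from kinetic fluorescence span divided by baseline fluorescence per well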
Target sequence (Q8BHY3 whole entry, looked up): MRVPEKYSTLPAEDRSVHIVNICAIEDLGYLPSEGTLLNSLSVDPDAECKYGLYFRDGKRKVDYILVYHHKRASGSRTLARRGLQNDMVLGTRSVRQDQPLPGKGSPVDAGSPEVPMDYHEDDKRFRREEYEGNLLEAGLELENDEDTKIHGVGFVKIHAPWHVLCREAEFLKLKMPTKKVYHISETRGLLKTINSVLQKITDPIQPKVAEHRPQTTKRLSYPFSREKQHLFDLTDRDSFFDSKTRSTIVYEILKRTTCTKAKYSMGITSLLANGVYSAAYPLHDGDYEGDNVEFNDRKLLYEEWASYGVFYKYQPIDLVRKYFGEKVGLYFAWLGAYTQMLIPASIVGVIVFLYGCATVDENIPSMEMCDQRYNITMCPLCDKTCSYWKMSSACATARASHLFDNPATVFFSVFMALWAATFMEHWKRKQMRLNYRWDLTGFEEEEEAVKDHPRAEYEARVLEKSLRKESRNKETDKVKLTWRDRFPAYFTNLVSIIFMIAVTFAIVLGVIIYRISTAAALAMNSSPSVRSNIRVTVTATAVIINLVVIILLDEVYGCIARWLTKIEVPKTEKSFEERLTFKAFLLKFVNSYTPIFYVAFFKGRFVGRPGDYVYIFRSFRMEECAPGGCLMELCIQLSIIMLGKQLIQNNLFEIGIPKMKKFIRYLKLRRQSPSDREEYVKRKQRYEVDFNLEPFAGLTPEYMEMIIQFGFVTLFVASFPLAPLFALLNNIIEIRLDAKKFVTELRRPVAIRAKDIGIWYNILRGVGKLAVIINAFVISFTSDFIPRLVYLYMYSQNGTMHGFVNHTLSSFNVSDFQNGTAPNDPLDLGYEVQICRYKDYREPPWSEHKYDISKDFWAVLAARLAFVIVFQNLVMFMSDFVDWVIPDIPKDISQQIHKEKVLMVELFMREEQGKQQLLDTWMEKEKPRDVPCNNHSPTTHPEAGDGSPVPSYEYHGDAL
ANO1 activ: activators or potentiators of mouse TMEM16A chloride channel | AID 623877 | Q8BHY3 | HEK293 TMEM16A/YFP-H148Q/I152L, iodide quench fluorescence; stronger effect = lower value | 340,000 tested, 0.3% active | B-score at 10 µM;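 active = fluorescence-ratio B-score plate-corrected deviation score at least 3 library SD below zero, with starting fluorescence score within 5 deviations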;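 note: channel opened by trigger with iodide after compound preincubation; score built on the fluorescence ratio of max minus min over baseline; more negative score means more quench and so TMEM16A activation or potentiation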
KCNK9 inh conf: confirmation of human KCNK9 potassium channel inhibitors. shares compounds with KCNK9 inh. HEK293 KCNK9 cells, FluxOR thallium flux fluorescence. inhibition, % at 10 µM. 4,900 tested, 43% active. AID 492992;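 active = thallium signal inhibited by more than 5 SD of the compound-free buffer control wells, on both duplicate plates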;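 note: 0% = assay buffer control wells without compound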
Kir21 sel: mouse Kir2.1 off-target activity of KCNK9 modulators; inhibition, % at 10 µM; 4,900 tested, 4% active; shares compounds with KCNK9 inh; Kir2.1 cells, FluxOR thallium flux fluorescence;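 active = thallium signal drop more than 5 SD beyond the mean of the no-compound control wells, seen in both duplicate plates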;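 note: signal is fluorescence rise after thallium addition divided by baseline fluorescence; plate controls were assay buffer only for no effect and full block by chlorpromazine control for full effect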
KCNK9 uninduced: second counter-screen for KCNK9 modulators: effect in non-induced cells | non-induced KCNK9-HEK293, FluxOR thallium flux | 4,900 tested, 40% active | inhibition, % at 10 µM | shares compounds with KCNK9 inh | AID 492997;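 active = thallium signal drop beyond 5 SD of the untreated control mean, on both duplicate plates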;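 note: plate controls were buffer only IC0 wells for no effect and SID17386958 at its maximal inhibitory level for full effect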
* marks the source's active call; other numbers are inactive results; i = inactive; nt = no result given. Sampled rows, rich in hits. Any-hit rate of the full collection: about 3.5%.

SMILES | KCNK3 block | KCNK9 inh | Kir21 block | ANO1 block | ANO1 activ | KCNK9 inh conf | Kir21 sel | KCNK9 uninduced
O=C(CCc1nc2ccccc2s1)OCc1ccccc1 | i | i | -0.91 | i | i | i | i | i
CCOC(=O)Cc1nn(Cc2ccc(Cl)cc2)c(=O)c2ccccc12 | i | i | 0.81 | i | i | nt | nt | nt
Cc1cc(Cl)ccc1OCC(=O)NC(=S)Nc1ccccc1N1CCOCC1 | i | i | -0.12 | i | i | nt | nt | nt
COc1cc(NC(=O)COC(=O)Cc2ccsc2)cc(OC)c1 | i | nt | nt | nt | i | nt | nt | nt
COCc1cc(=O)[nH]c2c1c(-c1ccccc1)nn2C | i | i | -0.23 | i | i | nt | nt | nt
CC(C)c1cc(C(=O)N2CCCC(C(=O)c3ccc4ccccc4c3)C2)on1 (configuration not stated) | i | i | -0.15 | i | i | i | i | i
COc1ccc(-c2csc(N(C)C(=O)c3cccs3)n2)cc1 | i | i | 0.15 | i | i | nt | nt | nt
COc1ccc(C)cc1NS(=O)(=O)c1ccc2c(c1)n(C)c(=O)n2C | i | i | -1.8 | i | i | nt | nt | nt
COc1ccc(C)cc1S(=O)(=O)N(CC(=O)Nc1cccc([N+](=O)[O-])c1)c1ccccc1 | i | i | -1.5 | i | i | nt | nt | nt
CSCCC(NC(=O)COc1ccccc1)C(=O)N(C)Cc1ccc(Cl)cc1Cl (configuration not stated) | i | nt | nt | nt | i | nt | nt | nt
N#CC1=C(N)Oc2cc(N)ccc2C1c1ccccc1Cl (configuration not stated) | i | i | -0.05 | i | i | nt | nt | nt
CSc1ccccc1OCc1cc(C(=O)N(C)Cc2ccncn2)no1 | i | i | 0 | i | i | nt | nt | nt
Cc1cc2c(=O)n(CC(=O)NCC(=O)N3CCN(Cc4ccccc4)CC3)cnc2s1 | i | -11* | 0.75 | i | i | i | i | i
CC(C)(C)SC(C(=O)N1CCOCC1)c1ccc(Br)cc1 (configuration not stated) | i | i | 0.09 | i | i | nt | nt | nt
Cc1cc(=O)c2cc(Br)ccc2n1CC(=O)NCc1ccccc1 | i | -9.7* | -1.6 | i | i | i | i | 33%*
CCc1ccc(NC(=O)CCCN2C(=O)C3CC=CCC3C2=O)cc1 (configuration not stated) | i | i | 0 | i | i | nt | nt | nt
O=C1CC2c3ccccc3C1C1C(=O)N(Cc3ccccc3)C(=O)C21 (configuration not stated) | i | i | 0.42 | i | i | nt | nt | nt
CC1CCN(C(=O)COC(=O)c2cc3ccccc3oc2=O)CC1 | i | nt | nt | nt | i | nt | nt | nt
CC(C)(C)NC(=O)c1ccc(NC(=O)CSc2ccccc2)cc1 | i | i | -0.38 | i | i | nt | nt | nt
Cc1cccc(N2CCN(C(=S)c3ccc(-c4ccccc4[N+](=O)[O-])o3)CC2)c1 | i | i | 0.11 | i | i | i | i | i
CC(C)(C)NCc1cc(Cl)ccc1OCc1cccs1 | i | i | -2 | i | i | nt | nt | nt
CCCCCCCCCCOC(=O)Cn1c(COc2ccccc2OC)[n+](C)c2ccccc21 | i | -15* | -17* | 100* | -5.8* | 78%* | 84%* | 42%*
Cc1c(C(=O)Nc2ccc3c(c2)OCO3)oc2ccccc12 | i | -15* | 0.84 | i | i | 62%* | i | 33%*
COc1cc2ccc(=O)oc2c(CC=C(C)C)c1OC | i | i | 0.57 | i | i | nt | nt | nt
CC[C@H](C)Cc1cn([C@@H](CCCCNC(=O)OC(C)(C)C)C(=O)NCCCCCCCCCCC(=O)N2CCN(C(=O)OC(C)(C)C)CC2)nn1 | i | nt | nt | i | i | nt | nt | nt
Cc1cc(=O)oc2c1ccc1oc(/C(=N/O)c3ccccc3)c(C)c12 | i | i | 1 | i | i | nt | nt | nt

From PubChem
